# Measurements from PubChem BioAssay (NCATS).
# Results filed as inconclusive are left out. Calls of active or inactive are those of the source. Calls come from the whole dose curve; as a rule, active = well fitted inhibition curve with a large enough effect; inconclusive = small, poorly fitted or top-dose-only effect; inactive = flat fitted curve, though single readings scatter.
# System: not listed separately
# Experiment: qHTS for identification of novel therapeutic agents for treatment of microphthalmiaassociated transcription factor (MiT) renal cell carcinoma (RCC) (AID 1963991)
# Settings: TFE3-RCC viability, CellTiter-Glo, 48 h; measured here: UOK145 Z-AUC; stronger effect = lower value
# Summary of the method: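 Viability of three TFE3-fusion renal carcinoma lines measured by CellTiter-Glo after 48 h treatment with each of 1912 compounds at 11 concentrations. Responses scaled between DMSO (100%) and empty wells (0%) before curve fitting.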
row,SMILES,z-score
1,N=C1SC(=Cc2ccc(-c3ccc4c(c3)C(=O)NC4=O)o2)C(=O)N1c1ccc(Br)cc1,0.868
2,CC[C@H]1OC(=O)[C@H](C)[C@@H](O[C@H]2C[C@@](C)(OC)[C@@H](O)[C@H](C)O2)[C@H](C)[C@@H](O[C@@H]2O[C@H](C)C[C@H](N(C)C)[C@H]2O)[C@](C)(O)C[C@H](C)C(=NOCOCCOC)[C@H](C)[C@@H](O)[C@]1(C)O,0.696
3,CC(C)c1onc(-c2c(Cl)cccc2Cl)c1COc1ccc(C=Cc2cccc(C(=O)O)c2)c(Cl)c1,0.507
4,CC(=O)OCC(=O)[C@@]1(O)CC[C@H]2[C@@H]3CCC4=CC(=O)C=C[C@]4(C)[C@@H]3[C@@H](O)C[C@@]21C,-2.56
5,O=C(O)C1=NC(C(=O)O)CC(C=CN2c3cc(O)c(OC4OC(CO)C(O)C(O)C4O)cc3CC2C(=O)O)=C1 (stereo not drawn),0.57
6,CCCCC[C@H](O)C=C[C@H]1[C@H](O)CC(=O)[C@H]1CCCCCCC(=O)O,1.28
7,CN[C@H]1[C@@H](O[C@@H]2[C@H](O[C@@H]3[C@@H](O)[C@@H](O)[C@@H](N=C(N)N)[C@@H](O)[C@@H]3N=C(N)N)O[C@H](C)[C@@]2(O)C=O)O[C@@H](CO)[C@@H](O)[C@H]1O,2.73
8,COc1ccc2c(c1)CC[C@H]1[C@@H]2CC[C@]2(C)[C@@H](NCCCCCCN3C(=O)C=CC3=O)CC[C@H]12,0.661
9,C[C@@H]1O[C@@H](O[C@H]2CC[C@@]3(C)[C@H](CC[C@@H]4[C@H]3C[C@@H](O)[C@]3(C)[C@@H](C5=CC(=O)OC5)CC[C@]43O)C2)C[C@H](O)[C@@H]1O[C@H]1C[C@H](O)[C@H](O[C@H]2C[C@H](O)[C@@H](O)[C@@H](C)O2)[C@H](C)O1 (stereo in doubt),-0.987
10,CC[C@H](C)C(=O)O[C@H]1C[C@H](O)C=C2C=C[C@H](C)[C@H](CC[C@@H](O)C[C@@H](O)CC(=O)O)[C@H]21,0.248
11,CC[C@]1(O)C[C@H]2CN(CCC3=c4ccccc4=N[C]3[C@@](C(=O)OC)(c3cc4c(cc3OC)N(C)[C@H]3[C@@](O)(C(N)=O)[C@H](O)[C@]5(CC)C=CCN6CC[C@]43[C@@H]65)C2)C1,-0.904
12,CCC=CC[C@H]1C(=O)CC[C@@H]1CC(=O)OC,0.356
13,CN[C@@H]1[C@@H](O)[C@@H](O[C@@H]2[C@@H](O)[C@H](O[C@H]3O[C@H](CN)[C@@H](O)[C@H](O)[C@@H]3O)[C@@H](N)C[C@@H]2NC(=O)[C@@H](O)CN)OC[C@]1(C)O,0.614
14,CO[C@H]1O[C@@H]2O[C@@]3(C)CC[C@@H]4[C@@H](C)CC[C@@H]([C@H]1C)[C@@]24OO3,0.763
15,CC1(C)[C@H]2CC[C@]3(C)[C@@H](C(=O)C=C4[C@@H]5C[C@@](C)(C(=O)O)CC[C@]5(C)CC[C@]43C)[C@@]2(C)CC[C@@H]1O,0.985
16,CCNC(=O)[C@H]1O[C@@H](n2cnc3c(N)nc(NCCc4ccc(CCC(=O)O)cc4)nc32)[C@H](O)[C@H]1O,0.68
17,CCOC(=O)[C@H]1O[C@H]1C(=O)N[C@@H](CC(C)C)C(=O)NCCC(C)C,0.572
18,CCN1C[C@H](C)n2c(c(O)c3c(=O)n(Cc4ccc(F)c(Cl)c4)nc(C(=O)NC)c32)C1=O,2.87
19,CC1(C)OC2CC3C4CC(F)C5=CC(=O)C=CC5(C)C4C(O)CC3(C)[C@]2(C(=O)CO)O1 (stereo partly drawn),-1.73

# System: not listed separately
# Experiment: qHTS profiling for inhibitors of Plasmodium falciparum proliferation (AID 504749); note: nearly all actives have a fitted effect of over 60% in size; note: potency is the fitted concentration of half-maximal effect;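 for activity, negative = inhibition: 0% = DMSO vehicle and full inhibition = artemisinin control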
# Settings: P. falciparum in erythrocytes, SYBR Green DNA, 72 h; at 28.7 µM (top of the series); parasite line A
# Summary of the method: (§1)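 SYBR Green fluorescence (ex 485 nm, em 535 nm) reports parasite DNA after 72 h compound exposure of infected red cells at 0.3% parasitemia, 2.5% hematocrit; signal normalized to 0.29 uM artemisinin and vehicle wells.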
row,SMILES,"activity, negative = inhibition"
1,O=C1C(CCC(O)c2ccc(F)cc2)C(c2ccc(O)cc2)N1c1ccc(F)cc1 (stereo not drawn),3.97% (inactive)
2,CN1CC(=O)N2C(Cc3c([nH]c4ccccc34)[C@H]2c2ccc3c(c2)OCO3)C1=O (stereo partly drawn),3.25% (inactive)
3,CC(C)CN(C[C@@H](O)[C@H](Cc1ccccc1)NC(=O)O[C@H]1CO[C@H]2OCC[C@H]21)S(=O)(=O)c1ccc(N)cc1,1% (inactive)

# Same assay, conditions: P. falciparum in erythrocytes, SYBR Green DNA, 72 h; at 28.7 µM (top of the series); parasite line B
row,SMILES,"activity, negative = inhibition"
1,O=C1C(CCC(O)c2ccc(F)cc2)C(c2ccc(O)cc2)N1c1ccc(F)cc1 (stereo not drawn),8.1% (inactive)
2,CN1CC(=O)N2C(Cc3c([nH]c4ccccc34)[C@H]2c2ccc3c(c2)OCO3)C1=O (stereo partly drawn),5.31% (inactive)
3,CC(C)CN(C[C@@H](O)[C@H](Cc1ccccc1)NC(=O)O[C@H]1CO[C@H]2OCC[C@H]21)S(=O)(=O)c1ccc(N)cc1,-15.6% (inactive)

# System: 3D7
# Experiment: as above
# Settings: P. falciparum in erythrocytes, SYBR Green DNA, 72 h; series mostly up to 28.7 µM; activity, negative = inhibition: at the top concentration
# Summary of the method: as §1
SMILES,"activity, negative = inhibition",Potency
O=C1C(CCC(O)c2ccc(F)cc2)C(c2ccc(O)cc2)N1c1ccc(F)cc1 (stereo not drawn),-1.33% (inactive),–
CN1CC(=O)N2C(Cc3c([nH]c4ccccc34)[C@H]2c2ccc3c(c2)OCO3)C1=O (stereo partly drawn),-0.933% (inactive),–
CC(C)CN(C[C@@H](O)[C@H](Cc1ccccc1)NC(=O)O[C@H]1CO[C@H]2OCC[C@H]21)S(=O)(=O)c1ccc(N)cc1,-1.53% (inactive),–
COc1c(C)c2c(c(O)c1CC=C(C)CCC(=O)OCCN1CCOCC1)C(=O)OC2,–,11.2 µM (active)

# System: 7G8
# Experiment: as above
# Settings: P. falciparum in erythrocytes, SYBR Green DNA, 72 h; series mostly up to 28.7 µM; activity, negative = inhibition: at the top concentration
# Summary of the method: as §1
SMILES,"activity, negative = inhibition",Potency
O=C1C(CCC(O)c2ccc(F)cc2)C(c2ccc(O)cc2)N1c1ccc(F)cc1 (stereo not drawn),-27.4% (inactive),–
CN1CC(=O)N2C(Cc3c([nH]c4ccccc34)[C@H]2c2ccc3c(c2)OCO3)C1=O (stereo partly drawn),–,10 µM (active)
CC(C)CN(C[C@@H](O)[C@H](Cc1ccccc1)NC(=O)O[C@H]1CO[C@H]2OCC[C@H]21)S(=O)(=O)c1ccc(N)cc1,–,12.6 µM (active)
COc1c(C)c2c(c(O)c1CC=C(C)CCC(=O)OCCN1CCOCC1)C(=O)OC2,–,4.47 µM (active)
